For some of these results: Results with a measured potency or affinity are listed apart. The list shows a part of the results. The source made the active and inactive calls.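 The calls were made as follows, unless noted: active = calcium signal cut by more than 3 SD below the full-agonist control yet still positive, in both repeats and the earlier primary screen; inactive = the rest.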
Columns and labels:
[1] = system: TRPC4 beta (transient receptor potential cation channel C4), mouse; assay: activators of mouse TRPC4 channel, confirmation, cell-based, Fluo4 calcium, HEK293 TRPC4beta/mu-opioid, duplicates, 10 µM (AID 2426;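 active = fluorescence ratio normalized to control raised more than 50% in primary screen plus both repeat runs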); conditions: Fluo4 calcium fluorescence, at 10 µM; stronger effect = higher value
[2] = system: transient receptor potential cation channel C4 beta (TRPC4), mouse; assay: activators of mouse TRPC4 channel, confirmation, cell-based, second round, Fluo4, HEK293 TRPC4beta/mu-opioid, 1 µM (AID 2461;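 active = primary screen active and over 50% activation in each of two duplicate runs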); conditions: Fluo4 calcium fluorescence, at 1 µM; stronger effect = higher value
[3] = system: TRPC4 (transient receptor potential cation channel C4 beta), mouse; assay: positive allosteric modulators of mouse TRPC4, confirmation, cell-based, second round, Fluo-4, HEK293 TRPC4beta/mu-opioid, 1 µM (AID 2554;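 active = primary screen hit whose fluorescence ratio, in both repeats, exceeds the weak agonist control mean by 3 SD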); conditions: DAMGO EC20, Fluo-4 calcium flux, at 1 µM; stronger effect = higher value
[4] = system: TRPC4 beta (transient receptor potential cation channel C4), mouse; assay: positive allosteric modulators of mouse TRPC4, confirmation, cell-based, Fluo-4, HEK293 TRPC4beta/mu-opioid (AID 2555;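 active = primary screen hit whose calcium fluorescence ratio, in both repeats, exceeds the weak agonist control mean by 3 SD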); conditions: DAMGO EC20, Fluo-4 calcium flux, at 10 µM; stronger effect = higher value
[5] = molecular target: Short transient receptor potential channel 4 (Mus musculus) (UniProt Q9QUQ5); assay: inhibitors of mouse TRPC4 channel, confirmation, cell-based, Fluo4, HEK293 TRPC4beta/mu-opioid (AID 2636); conditions: DAMGO, Fluo4 calcium flux, at 10 µM; stronger effect = higher value
Sequence of Short transient receptor potential channel 4 (Mus musculus) (Q9QUQ5 whole entry, looked up): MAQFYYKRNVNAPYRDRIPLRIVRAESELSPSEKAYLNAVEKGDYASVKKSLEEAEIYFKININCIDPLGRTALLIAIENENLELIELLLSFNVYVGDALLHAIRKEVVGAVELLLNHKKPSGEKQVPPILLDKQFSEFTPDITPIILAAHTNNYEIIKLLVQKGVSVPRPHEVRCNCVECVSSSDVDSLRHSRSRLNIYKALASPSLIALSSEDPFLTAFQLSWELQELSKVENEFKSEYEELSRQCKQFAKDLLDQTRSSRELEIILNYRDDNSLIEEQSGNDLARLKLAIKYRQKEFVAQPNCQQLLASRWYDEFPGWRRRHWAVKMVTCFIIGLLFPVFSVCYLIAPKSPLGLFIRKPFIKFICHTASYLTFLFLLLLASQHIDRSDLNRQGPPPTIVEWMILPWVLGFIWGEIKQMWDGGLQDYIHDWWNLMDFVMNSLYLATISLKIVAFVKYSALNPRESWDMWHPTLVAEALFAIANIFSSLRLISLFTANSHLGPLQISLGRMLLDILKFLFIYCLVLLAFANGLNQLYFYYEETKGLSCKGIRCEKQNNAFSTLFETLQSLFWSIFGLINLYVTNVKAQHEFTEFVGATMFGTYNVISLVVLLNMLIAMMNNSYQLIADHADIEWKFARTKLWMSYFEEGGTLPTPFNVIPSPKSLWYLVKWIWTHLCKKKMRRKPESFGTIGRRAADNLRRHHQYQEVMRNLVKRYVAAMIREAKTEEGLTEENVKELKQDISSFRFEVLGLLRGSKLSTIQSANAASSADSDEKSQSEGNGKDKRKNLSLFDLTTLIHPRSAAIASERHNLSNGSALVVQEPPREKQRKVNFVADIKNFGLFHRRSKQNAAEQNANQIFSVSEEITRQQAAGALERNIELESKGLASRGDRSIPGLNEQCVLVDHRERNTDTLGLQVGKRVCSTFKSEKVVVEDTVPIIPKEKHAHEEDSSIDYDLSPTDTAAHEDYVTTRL

[6] = molecular target: Short transient receptor potential channel 4 (Mus musculus) (UniProt Q9QUQ5); assay: inhibitors of mouse TRPC4 channel, confirmation, cell-based, second round, Fluo4, HEK293 TRPC4beta/mu-opioid, 1 µM (AID 2637;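 active = calcium signal ratio cut to more than 3 SD under the fully stimulated control mean yet still positive, in both repeats and the primary screen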); conditions: Fluo4 calcium flux, DAMGO, at 1 µM; stronger effect = higher value
[7] = molecular target: Short transient receptor potential channel 4 (Mus musculus) (UniProt Q9QUQ5); assay: mouse TRPC4 channel activators, dose response, cell-based, HEK293 TRPC4/mu-opioid, Fluo-4 calcium (AID 434937;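 active = primary screen activator hit with a dose response curve and TRPC4 channel activation at any tested dose; inactive = no activation, no dose response, or not a primary hit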)
[8] = molecular target: Short transient receptor potential channel 4 (Mus musculus) (UniProt Q9QUQ5); assay: TRPC4 positive allosteric modulators, dose response, cell-based, HEK293 TRPC4/mu-opioid, Fluo-4 calcium, EC20 DAMGO (AID 434941;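 active = earlier screen potentiator hit that boosts the TRPC4 ion channel at some dose, with a dose response; inactive = no potentiation, no dose response, or not a prior hit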;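 also: calcium entry triggered by an EC20 dose of DAMGO at the co-expressed mu-opioid receptor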)
[9] = molecular target: Short transient receptor potential channel 4 (Mus musculus) (UniProt Q9QUQ5); assay: mouse TRPC4 channel inhibitors, dose response, cell-based, HEK293 TRPC4/mu-opioid, Fluo-4 calcium (AID 434942;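 active = primary screen inhibitor hit that blocks the TRPC4 channel at some tested dose, yielding a dose curve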)
[10] = molecular target: Short transient receptor potential channel 6 (Mus musculus) (UniProt Q61143); assay: inhibition of mouse TRPC6 channel, confirmation, selectivity assay for TRPC4 inhibitor project, cell-based, HEK293, membrane potential dye, duplicate (AID 434948;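 active = active in primary screen and both duplicates, each dropping signal beyond three positive-control SD with fluorescence still positive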); conditions: HEK293 TRPC6, membrane potential dye fluorescence, at 10 µM, stimulated with maximal-effect acetylcholine; stronger effect = higher value
Sequence of Short transient receptor potential channel 6 (Mus musculus) (Q61143 whole entry, looked up): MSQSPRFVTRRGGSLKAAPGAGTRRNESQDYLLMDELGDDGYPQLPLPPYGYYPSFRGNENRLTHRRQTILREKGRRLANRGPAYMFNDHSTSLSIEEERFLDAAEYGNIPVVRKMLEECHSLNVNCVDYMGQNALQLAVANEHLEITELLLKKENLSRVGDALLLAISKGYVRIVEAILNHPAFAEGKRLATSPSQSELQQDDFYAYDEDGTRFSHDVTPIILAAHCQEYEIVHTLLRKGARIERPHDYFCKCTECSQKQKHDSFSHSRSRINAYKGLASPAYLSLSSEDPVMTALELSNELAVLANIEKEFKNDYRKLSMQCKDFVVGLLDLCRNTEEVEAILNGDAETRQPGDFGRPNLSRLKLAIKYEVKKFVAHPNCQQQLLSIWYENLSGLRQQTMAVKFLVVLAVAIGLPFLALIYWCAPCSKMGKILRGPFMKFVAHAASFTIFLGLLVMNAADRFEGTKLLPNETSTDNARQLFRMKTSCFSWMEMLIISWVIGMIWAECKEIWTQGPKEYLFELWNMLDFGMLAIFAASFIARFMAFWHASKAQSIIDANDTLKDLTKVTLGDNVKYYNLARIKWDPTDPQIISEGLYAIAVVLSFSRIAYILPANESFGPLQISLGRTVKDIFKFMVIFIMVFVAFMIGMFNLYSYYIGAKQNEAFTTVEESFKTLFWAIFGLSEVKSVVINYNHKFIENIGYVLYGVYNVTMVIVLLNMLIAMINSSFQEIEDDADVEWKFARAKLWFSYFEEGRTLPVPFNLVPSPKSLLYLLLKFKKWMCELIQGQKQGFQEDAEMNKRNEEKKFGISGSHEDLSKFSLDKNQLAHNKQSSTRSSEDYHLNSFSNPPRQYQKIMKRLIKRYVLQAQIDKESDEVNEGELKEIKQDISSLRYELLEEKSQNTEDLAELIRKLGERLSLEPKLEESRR

[11] = molecular target: Short transient receptor potential channel 6 (Mus musculus) (UniProt Q61143); assay: activation of mouse TRPC6 channel, confirmation, selectivity assay for TRPC4 activator project, cell-based, HEK293, membrane potential dye, duplicate (AID 434950;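 active = membrane potential signal rise above negative control mean plus 3 SD in both duplicates, also active in the earlier TRPC4 screen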;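 as to activation: 0% = buffer only wells and 100% = acetylcholine maximal-effect wells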); conditions: HEK293 TRPC6, membrane potential fluorescence, at 10 µM; stronger effect = higher value
[12] = molecular target: Short transient receptor potential channel 6 (Mus musculus) (UniProt Q61143); assay: TRPC6 potentiation by TRPC4 potentiator hits, confirmation, selectivity assay for TRPC4 potentiator project, HEK293 cells, membrane potential dye, duplicate (AID 434952;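 active = compound raising the membrane signal above positive-control mean plus 3 SD in both repeats, and a primary screen hit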); conditions: HEK293 TRPC6, membrane potential dye fluorescence, at 10 µM, maximal acetylcholine added after compound; stronger effect = higher value
[13] = molecular target: Short transient receptor potential channel 4 (Mus musculus) (UniProt Q9QUQ5); assay: calcium flux activators in TRPC4/5HT1a cells, counter-screen for TRPC4 activator project, cell-based, second counter screen, HEK293 TRPC4/5HT1a, Fluo-4 (AID 434977;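 active = calcium signal rise above buffer-control mean plus 5 SD in both duplicates, and also a hit in the primary screen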); conditions: Fluo-4 calcium flux, at 10 µM; stronger effect = higher value
[14] = calcium flux inhibitors in TRPC4/5HT1a cells, confirmation, counter-screen for TRPC4 inhibitor project, cell-based, second counter screen, HEK293 TRPC4/5HT1a, Fluo-4 (AID 434978;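 active = primary screen active whose calcium signal fell more than 3 SD beyond the full-serotonin control mean in both duplicate plates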;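 as to outcome: serotonin given first at submaximal then at maximal dose after compound preincubation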); conditions: Fluo-4 calcium flux, at 10 µM, serotonin added to trigger calcium flux; stronger effect = higher value
[15] = system: TRPC4 (mouse), co-expressed with 5HT1a in HEK293; assay: calcium flux potentiators in TRPC4/5HT1a cells, confirmation, counter-screen for TRPC4 potentiator project, cell-based, second counter screen, HEK293 TRPC4/5HT1a, Fluo-4 (AID 434979;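 active = signal rise over 3 SD above mean of control wells given weak agonist, in both repeats and first screen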); conditions: Fluo-4 calcium flux, at 10 µM, serotonin added at its EC20 dose; stronger effect = higher value
[16] = calcium flux activation in mu-opioid HEK293 cells, confirmation, counter-screen for TRPC4 activator project, cell-based, HEK293 mu-opioid receptor line (AID 449723;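 active = hit in primary screen, with calcium signal over 5 SD above buffer well mean in both duplicates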;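 also: counter screen cells carry the mu-opioid receptor alone and lack TRPC4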); conditions: Fluo-4 calcium fluorescence, at 10 µM; stronger effect = higher value
[17] = calcium flux enhancement in mu-opioid HEK293 cells, confirmation, counter-screen for TRPC4 allosteric potentiator project, cell-based, HEK293 mu-opioid receptor line (AID 449724;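 active = calcium signal rise more than 3 SD above the low-dose agonist control mean, in both duplicate plates and the primary screen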); conditions: Fluo-4 calcium flux, at 10 µM, compound added before EC20 DAMGO stimulus; stronger effect = higher value
[18] = nonspecific thallium flux increase in parental CHO-K1, confirmation, counter-screen for KCNQ2 potentiator project, cell-based, FluxOR thallium flux, duplicate (AID 2282;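 active = signal rise of at least 3 SD above the untreated control mean, in both duplicate wells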;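 also: counter screen of KCNQ2 potentiator hits so any rise reflects channel-independent effects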); conditions: parental CHO-K1 cells, FluxOR thallium flux fluorescence; at 10 µM; stronger effect = higher value; zero = vehicle mean+3SD, 100% = vehicle-minus-blank window
[19] = molecular target: Potassium voltage-gated channel subfamily KQT member 1 (Homo sapiens) (UniProt P51787); assay: human KCNQ1 channel potentiation off-target, confirmation, selectivity assay for KCNQ2 potentiator project, cell-based, CHO, FluxOR thallium flux (AID 2283;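 active = fluorescence ratio rise of at least 3 SD of vehicle wells above their mean, in both replicate wells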;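 also: 0% = vehicle mean plus 3 SD and 100% = vehicle minus unstimulated blank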); conditions: CHO KCNQ1 stable, FluxOR thallium flux fluorescence; at 10 µM; stronger effect = higher value; beyond 3SD, as % of vehicle-control signal
Sequence of Potassium voltage-gated channel subfamily KQT member 1 (Homo sapiens) (P51787 whole entry, looked up): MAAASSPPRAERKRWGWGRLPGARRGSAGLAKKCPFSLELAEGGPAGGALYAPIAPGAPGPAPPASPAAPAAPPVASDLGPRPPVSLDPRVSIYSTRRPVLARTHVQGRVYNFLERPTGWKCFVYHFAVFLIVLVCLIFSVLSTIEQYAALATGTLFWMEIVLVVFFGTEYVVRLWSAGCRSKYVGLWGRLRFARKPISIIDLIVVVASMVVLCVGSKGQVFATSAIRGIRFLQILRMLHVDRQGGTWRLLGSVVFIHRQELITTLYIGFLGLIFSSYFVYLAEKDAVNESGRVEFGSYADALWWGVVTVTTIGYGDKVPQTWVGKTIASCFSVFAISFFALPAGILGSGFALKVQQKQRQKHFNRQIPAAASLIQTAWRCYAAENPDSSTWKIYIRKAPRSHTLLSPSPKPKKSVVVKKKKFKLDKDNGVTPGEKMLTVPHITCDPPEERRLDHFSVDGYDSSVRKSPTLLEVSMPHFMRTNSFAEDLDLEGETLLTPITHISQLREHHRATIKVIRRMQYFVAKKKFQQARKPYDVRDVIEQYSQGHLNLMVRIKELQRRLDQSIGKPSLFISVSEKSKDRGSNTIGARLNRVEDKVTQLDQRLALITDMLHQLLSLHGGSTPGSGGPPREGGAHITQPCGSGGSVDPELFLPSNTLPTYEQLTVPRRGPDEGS

[20] = molecular target: Potassium voltage-gated channel subfamily KQT member 2 (Rattus norvegicus) (UniProt O88943); assay: rat KCNQ2 channel potentiators, confirmation, cell-based, CHO, FluxOR thallium flux, duplicate (AID 2287;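 active = fluorescence ratio rising 3 SD or more over the vehicle control mean in both replicates, plus primary screen hit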;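 also: peak minus minimum thallium fluorescence divided by baseline after K/Tl stimulus; 0% = vehicle mean plus 3 SD and 100% = vehicle minus unstimulated blank difference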); conditions: CHO-KCNQ2 cells, FluxOR thallium flux fluorescence; at 10 µM; stronger effect = higher value
Sequence of Potassium voltage-gated channel subfamily KQT member 2 (Rattus norvegicus) (O88943 whole entry, looked up): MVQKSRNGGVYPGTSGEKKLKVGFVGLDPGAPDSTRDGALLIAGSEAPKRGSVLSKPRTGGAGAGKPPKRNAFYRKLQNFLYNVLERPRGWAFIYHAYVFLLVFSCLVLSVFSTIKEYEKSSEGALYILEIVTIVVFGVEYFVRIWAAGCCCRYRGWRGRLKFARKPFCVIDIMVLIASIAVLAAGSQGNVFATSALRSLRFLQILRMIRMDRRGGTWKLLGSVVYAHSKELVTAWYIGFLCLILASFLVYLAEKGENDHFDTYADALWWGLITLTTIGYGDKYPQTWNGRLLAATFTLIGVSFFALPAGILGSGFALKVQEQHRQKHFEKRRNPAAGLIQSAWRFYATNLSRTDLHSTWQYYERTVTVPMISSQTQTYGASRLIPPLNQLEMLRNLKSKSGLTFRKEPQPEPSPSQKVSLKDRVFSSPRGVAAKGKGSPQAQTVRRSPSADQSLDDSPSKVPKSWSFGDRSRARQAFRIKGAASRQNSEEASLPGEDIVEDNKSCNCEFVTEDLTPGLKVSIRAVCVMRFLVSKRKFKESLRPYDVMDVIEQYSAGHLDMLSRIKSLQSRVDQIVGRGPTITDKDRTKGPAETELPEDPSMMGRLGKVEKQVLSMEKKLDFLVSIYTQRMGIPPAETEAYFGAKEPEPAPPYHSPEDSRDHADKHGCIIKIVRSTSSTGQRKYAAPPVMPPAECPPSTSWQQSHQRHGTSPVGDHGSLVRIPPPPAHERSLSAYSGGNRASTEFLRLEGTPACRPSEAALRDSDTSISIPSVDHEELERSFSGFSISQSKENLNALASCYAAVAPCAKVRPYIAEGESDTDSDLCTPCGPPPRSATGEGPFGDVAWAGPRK

CN1CCN(c2ccc(Cl)cc2NC(=O)/C=C/c2cccc(F)c2)CC1
active: potentiation [3] 11% | potentiation [15] 41.1%
inactive: outcome [1] | outcome [2] | outcome [4] | outcome [5] | outcome [6] | outcome [7] | outcome [8] | outcome [9] | outcome [10] | outcome [11] | outcome [12] | outcome [13] | outcome [14] | outcome [16] | outcome [17]

COc1ccccc1-c1cc(-c2ccccc2)nc(=O)[nH]1
active: potentiation [4] 22% | potentiation [15] 51.2%
inactive: outcome [1] | outcome [2] | outcome [3] | outcome [5] | outcome [6] | outcome [7] | outcome [8] | outcome [9] | outcome [10] | outcome [11] | outcome [12] | outcome [13] | outcome [14] | outcome [16] | outcome [17]

COc1cc(COCC(O)CN2CCN(CCN3C(=O)c4cccc5cccc(c45)C3=O)CC2)cc(OC)c1OC (stereo unspecified)
inactive: outcome [1] | outcome [2] | outcome [3] | outcome [4] | outcome [5] | outcome [6] | outcome [7] | outcome [8] | outcome [9] | outcome [10] | outcome [11] | outcome [12] | outcome [13] | outcome [14] | outcome [15] | outcome [16] | outcome [17]

Fc1cc(F)c2nc(Nc3nc4c(F)cccc4s3)sc2c1
active: potentiation, less the hit threshold [20] 20.5%
inactive: activity increase over 3SD of controls [18] -5.6% | activation over 3SD threshold [19] -15.7%

Cc1cc(OCC(=O)N2CCCC2)cc(C)c1Cl
inactive: outcome [1] | outcome [2] | outcome [3] | outcome [4] | outcome [5] | outcome [6] | outcome [7] | outcome [8] | outcome [9] | outcome [10] | outcome [12] | outcome [13] | outcome [14] | outcome [15] | outcome [16] | outcome [17]
active: activation [11] 38%

CN(C)CCCNc1ncnc2c1cnn2-c1ccccc1
active: potentiation [3] 16% | potentiation [4] 17% | potentiation [15] 28.6%
inactive: outcome [1] | outcome [2] | outcome [5] | outcome [6] | outcome [7] | outcome [8] | outcome [9] | outcome [10] | outcome [11] | outcome [12] | outcome [13] | outcome [14] | outcome [16] | outcome [17]

Fc1ccc(CN2C3=NCCCN3c3ccccc32)cc1
inactive: outcome [1] | outcome [2] | outcome [3] | outcome [4] | outcome [5] | outcome [6] | outcome [7] | outcome [8] | outcome [9] | outcome [10] | outcome [11] | outcome [12] | outcome [13] | outcome [14] | outcome [15] | outcome [16] | outcome [17]

COc1cc(NC(=O)C(C)Oc2ccccc2)cc(OC)c1 (stereo unspecified)
inactive: outcome [1] | outcome [2] | outcome [3] | outcome [4] | outcome [5] | outcome [6] | outcome [7] | outcome [8] | outcome [9] | outcome [10] | outcome [11] | outcome [12] | outcome [13] | outcome [14] | outcome [15] | outcome [16] | outcome [17]

CC(C)CCOc1ccc(C(=O)NCC(c2ccco2)N(C)C)cc1 (stereo unspecified)
active: inhibition [5] 89%
inactive: outcome [1] | outcome [2] | outcome [3] | outcome [4] | outcome [6] | outcome [7] | outcome [8] | outcome [9] | outcome [10] | outcome [11] | outcome [12] | outcome [13] | outcome [14] | outcome [15] | outcome [16] | outcome [17]

Cc1cc2nc(CSc3ccc(Cl)cc3)cc(=O)n2[nH]1
inactive: outcome [1] | outcome [2] | outcome [3] | outcome [4] | outcome [5] | outcome [6] | outcome [7] | outcome [8] | outcome [9] | outcome [10] | outcome [11] | outcome [12] | outcome [13] | outcome [14] | outcome [15] | outcome [16] | outcome [17]

CCN(CC)CC(=O)Nc1ccccc1SCC(=O)Nc1ccsc1C(=O)OC
inactive: outcome [1] | outcome [2] | outcome [3] | outcome [4] | outcome [5] | outcome [6] | outcome [7] | outcome [8] | outcome [9] | outcome [10] | outcome [11] | outcome [12] | outcome [13] | outcome [14] | outcome [15] | outcome [16] | outcome [17]

CCOc1ccc(-n2c(C)cc(/C=C3/C(=N)N4C(=NC3=O)SN=C4S(C)(=O)=O)c2C)cc1
inactive: outcome [1] | outcome [2] | outcome [3] | outcome [4] | outcome [5] | outcome [6] | outcome [7] | outcome [8] | outcome [9] | outcome [10] | outcome [11] | outcome [12] | outcome [13] | outcome [14] | outcome [15] | outcome [16] | outcome [17]

O=C(CN1CCCCC1)Nc1ccccc1Oc1ccccc1
active: inhibition [5] 92% | inhibition [10] 33.5% | inhibition [14] 31.5%
inactive: outcome [1] | outcome [2] | outcome [3] | outcome [4] | outcome [6] | outcome [7] | outcome [8] | outcome [9] | outcome [11] | outcome [12] | outcome [13] | outcome [15] | outcome [16] | outcome [17]

Cn1c(SCCOc2ccccc2F)nc2ccccc2c1=O
inactive: outcome [1] | outcome [2] | outcome [3] | outcome [5] | outcome [6] | outcome [7] | outcome [8] | outcome [9] | outcome [10] | outcome [11] | outcome [12] | outcome [13] | outcome [14] | outcome [15] | outcome [16] | outcome [17]
active: potentiation [4] 10%

COc1ccc(CCN2CCCC(CN(C)C(=O)c3ccoc3)C2)cc1 (stereo unspecified)
active: potentiation [15] 14.1%
inactive: outcome [1] | outcome [2] | outcome [3] | outcome [4] | outcome [5] | outcome [6] | outcome [7] | outcome [8] | outcome [9] | outcome [10] | outcome [11] | outcome [12] | outcome [13] | outcome [14] | outcome [16] | outcome [17]

— PubChem BioAssay
